The target in test [1] is Serine/threonine-protein kinase PLK3 (Homo sapiens) (UniProt Q9H4B4). Conditions: at 1 µM; call rule not given here.
Test [2] has the same target. The conditions noted are these: at 10 µM.
For test [3], the target named is T1, cAMP-dependent protein kinase catalytic subunit PRKX (Homo sapiens) (UniProt P51817).
T1 sequence (whole entry): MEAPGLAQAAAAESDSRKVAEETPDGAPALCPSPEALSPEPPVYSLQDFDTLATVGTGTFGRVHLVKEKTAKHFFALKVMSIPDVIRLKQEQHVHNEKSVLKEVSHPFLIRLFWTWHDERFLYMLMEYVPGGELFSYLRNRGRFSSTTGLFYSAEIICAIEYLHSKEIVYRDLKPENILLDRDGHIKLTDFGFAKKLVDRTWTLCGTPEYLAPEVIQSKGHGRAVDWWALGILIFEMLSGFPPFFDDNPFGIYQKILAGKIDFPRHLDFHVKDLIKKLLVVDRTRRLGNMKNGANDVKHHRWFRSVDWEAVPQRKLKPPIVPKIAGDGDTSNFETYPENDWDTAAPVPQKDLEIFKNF
The conditions noted are these: at 1 µM.

In test [4] the target is T1, cAMP-dependent protein kinase catalytic subunit PRKX (Homo sapiens). The conditions noted are these: at 10 µM.
The target in test [5] is Protein-tyrosine kinase 2-beta (Homo sapiens) (UniProt Q14289). Conditions: at 1 µM.
Sequence of Protein-tyrosine kinase 2-beta (Homo sapiens) (Q14289 whole entry, looked up): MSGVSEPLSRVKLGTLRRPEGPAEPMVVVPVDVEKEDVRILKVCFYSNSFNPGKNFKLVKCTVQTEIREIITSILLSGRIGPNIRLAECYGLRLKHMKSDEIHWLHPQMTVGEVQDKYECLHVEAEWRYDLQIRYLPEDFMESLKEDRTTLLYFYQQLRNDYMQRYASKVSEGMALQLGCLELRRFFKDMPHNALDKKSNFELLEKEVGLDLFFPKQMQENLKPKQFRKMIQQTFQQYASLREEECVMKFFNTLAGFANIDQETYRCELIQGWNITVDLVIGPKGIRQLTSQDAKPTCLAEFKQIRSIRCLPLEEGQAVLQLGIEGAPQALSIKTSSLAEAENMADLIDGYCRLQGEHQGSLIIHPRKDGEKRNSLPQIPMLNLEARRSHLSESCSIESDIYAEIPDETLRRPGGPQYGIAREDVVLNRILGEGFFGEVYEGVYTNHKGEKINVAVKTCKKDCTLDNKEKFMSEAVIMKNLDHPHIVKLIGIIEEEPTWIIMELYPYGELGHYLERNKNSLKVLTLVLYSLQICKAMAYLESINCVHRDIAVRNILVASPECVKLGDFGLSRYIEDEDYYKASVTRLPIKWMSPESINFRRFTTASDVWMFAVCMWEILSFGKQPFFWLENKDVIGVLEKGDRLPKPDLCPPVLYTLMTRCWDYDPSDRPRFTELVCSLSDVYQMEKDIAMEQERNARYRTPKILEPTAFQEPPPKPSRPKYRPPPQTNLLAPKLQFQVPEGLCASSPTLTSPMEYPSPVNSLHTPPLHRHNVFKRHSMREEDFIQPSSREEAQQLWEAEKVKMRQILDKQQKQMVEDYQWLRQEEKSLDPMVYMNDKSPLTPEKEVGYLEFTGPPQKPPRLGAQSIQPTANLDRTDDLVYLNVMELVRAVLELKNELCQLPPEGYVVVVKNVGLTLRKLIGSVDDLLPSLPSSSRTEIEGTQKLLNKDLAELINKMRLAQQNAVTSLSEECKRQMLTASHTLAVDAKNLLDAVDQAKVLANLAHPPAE
Test [6] shares this target. Conditions: at 10 µM.
Test [7] addresses Receptor-interacting serine/threonine-protein kinase 2 (Homo sapiens) (UniProt O43353). The conditions noted are these: at 1 µM.
Test [8] has the same target. Conditions: at 10 µM.
Test [9] concerns the target Rho-associated protein kinase 1 (Homo sapiens) (UniProt Q13464). Conditions: at 1 µM.
The target is the same in test [10]. The conditions noted are these: at 10 µM.
The target of test [11] is Rho-associated protein kinase 2 (Homo sapiens) (UniProt O75116). The conditions noted are these: at 1 µM.
The target is the same in test [12]. The conditions noted are these: at 10 µM.
The target in test [13] is Proto-oncogene tyrosine-protein kinase receptor Ret (Homo sapiens) (UniProt P07949). The conditions noted are these: at 1 µM.
The target is the same in test [14]. Conditions: at 10 µM.
For test [15], the target named is Macrophage-stimulating protein receptor (Homo sapiens) (UniProt Q04912). The conditions noted are these: at 1 µM.
Sequence of Macrophage-stimulating protein receptor (Homo sapiens) (Q04912 25-304 limits assumed): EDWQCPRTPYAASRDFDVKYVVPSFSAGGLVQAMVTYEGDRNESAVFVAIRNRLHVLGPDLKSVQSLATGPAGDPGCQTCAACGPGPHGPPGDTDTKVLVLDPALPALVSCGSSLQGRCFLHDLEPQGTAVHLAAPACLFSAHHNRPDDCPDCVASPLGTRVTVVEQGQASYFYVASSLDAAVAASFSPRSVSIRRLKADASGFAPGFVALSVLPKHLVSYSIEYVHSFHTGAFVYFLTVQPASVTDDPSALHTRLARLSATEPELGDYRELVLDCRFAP
Sequence of Macrophage-stimulating protein receptor (Homo sapiens) (Q04912 310-1400 limits assumed): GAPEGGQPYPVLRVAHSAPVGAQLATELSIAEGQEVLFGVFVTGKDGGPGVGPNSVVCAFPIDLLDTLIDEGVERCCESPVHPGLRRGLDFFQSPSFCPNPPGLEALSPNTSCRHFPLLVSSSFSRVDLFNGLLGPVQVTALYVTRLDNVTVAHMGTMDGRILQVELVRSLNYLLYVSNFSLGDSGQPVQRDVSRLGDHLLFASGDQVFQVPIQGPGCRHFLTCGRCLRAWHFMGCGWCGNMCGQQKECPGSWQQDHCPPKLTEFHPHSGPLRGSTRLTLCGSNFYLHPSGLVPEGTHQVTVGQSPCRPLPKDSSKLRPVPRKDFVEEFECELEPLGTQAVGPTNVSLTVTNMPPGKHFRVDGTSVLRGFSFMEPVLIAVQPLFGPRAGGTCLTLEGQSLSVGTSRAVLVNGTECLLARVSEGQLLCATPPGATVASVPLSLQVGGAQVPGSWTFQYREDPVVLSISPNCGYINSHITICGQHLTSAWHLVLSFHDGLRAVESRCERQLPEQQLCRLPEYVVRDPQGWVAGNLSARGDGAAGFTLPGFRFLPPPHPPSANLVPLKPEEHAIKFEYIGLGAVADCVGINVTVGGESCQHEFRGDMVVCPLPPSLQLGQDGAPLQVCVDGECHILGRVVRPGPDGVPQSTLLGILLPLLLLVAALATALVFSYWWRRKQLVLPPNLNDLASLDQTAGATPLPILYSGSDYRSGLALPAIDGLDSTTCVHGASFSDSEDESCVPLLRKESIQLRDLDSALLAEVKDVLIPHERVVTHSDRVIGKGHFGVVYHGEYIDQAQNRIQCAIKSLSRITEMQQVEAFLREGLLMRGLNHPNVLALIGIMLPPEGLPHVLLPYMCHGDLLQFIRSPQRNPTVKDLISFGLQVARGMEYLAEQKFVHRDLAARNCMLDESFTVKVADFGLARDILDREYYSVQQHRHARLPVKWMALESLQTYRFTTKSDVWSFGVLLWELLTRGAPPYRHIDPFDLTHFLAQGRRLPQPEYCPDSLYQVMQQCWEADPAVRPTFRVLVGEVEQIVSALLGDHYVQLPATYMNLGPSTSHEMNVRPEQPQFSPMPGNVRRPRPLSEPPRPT
For test [16] the target is unchanged. The conditions noted are these: at 10 µM.
The target of test [17] is Proto-oncogene tyrosine-protein kinase ROS (Homo sapiens) (UniProt P08922). The conditions noted are these: at 1 µM.
Test [18] shares this target. Conditions: at 10 µM.
Test [19] deals with T2, Tyrosine-protein kinase receptor TYRO3 (Homo sapiens) (UniProt Q06418).
T2 sequence (whole entry): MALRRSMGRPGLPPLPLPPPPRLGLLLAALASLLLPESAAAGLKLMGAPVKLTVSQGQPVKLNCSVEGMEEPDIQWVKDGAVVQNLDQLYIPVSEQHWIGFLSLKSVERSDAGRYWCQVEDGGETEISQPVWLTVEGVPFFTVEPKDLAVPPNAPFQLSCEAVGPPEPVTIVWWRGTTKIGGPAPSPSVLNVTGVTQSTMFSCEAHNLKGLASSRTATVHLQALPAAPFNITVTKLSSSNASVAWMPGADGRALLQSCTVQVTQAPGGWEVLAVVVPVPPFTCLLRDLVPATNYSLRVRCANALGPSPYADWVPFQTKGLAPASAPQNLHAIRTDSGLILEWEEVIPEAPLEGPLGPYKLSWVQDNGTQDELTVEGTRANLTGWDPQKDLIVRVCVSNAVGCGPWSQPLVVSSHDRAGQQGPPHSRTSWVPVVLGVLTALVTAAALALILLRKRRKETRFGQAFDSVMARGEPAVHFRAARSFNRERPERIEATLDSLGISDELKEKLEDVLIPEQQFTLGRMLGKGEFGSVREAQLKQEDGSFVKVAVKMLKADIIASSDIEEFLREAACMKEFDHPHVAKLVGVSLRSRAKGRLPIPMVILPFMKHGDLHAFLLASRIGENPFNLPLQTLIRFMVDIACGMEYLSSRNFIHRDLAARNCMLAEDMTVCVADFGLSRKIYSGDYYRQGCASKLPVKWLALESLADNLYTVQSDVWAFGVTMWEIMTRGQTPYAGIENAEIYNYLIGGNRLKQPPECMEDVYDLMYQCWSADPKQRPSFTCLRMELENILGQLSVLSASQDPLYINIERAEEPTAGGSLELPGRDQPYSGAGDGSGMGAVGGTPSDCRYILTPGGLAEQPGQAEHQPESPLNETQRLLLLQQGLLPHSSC
Conditions: at 1 µM.

The target in test [20] is T2, Tyrosine-protein kinase receptor TYRO3 (Homo sapiens). The conditions noted are these: at 10 µM.

Sequence of Receptor-interacting serine/threonine-protein kinase 2 (Homo sapiens) (O43353 whole entry): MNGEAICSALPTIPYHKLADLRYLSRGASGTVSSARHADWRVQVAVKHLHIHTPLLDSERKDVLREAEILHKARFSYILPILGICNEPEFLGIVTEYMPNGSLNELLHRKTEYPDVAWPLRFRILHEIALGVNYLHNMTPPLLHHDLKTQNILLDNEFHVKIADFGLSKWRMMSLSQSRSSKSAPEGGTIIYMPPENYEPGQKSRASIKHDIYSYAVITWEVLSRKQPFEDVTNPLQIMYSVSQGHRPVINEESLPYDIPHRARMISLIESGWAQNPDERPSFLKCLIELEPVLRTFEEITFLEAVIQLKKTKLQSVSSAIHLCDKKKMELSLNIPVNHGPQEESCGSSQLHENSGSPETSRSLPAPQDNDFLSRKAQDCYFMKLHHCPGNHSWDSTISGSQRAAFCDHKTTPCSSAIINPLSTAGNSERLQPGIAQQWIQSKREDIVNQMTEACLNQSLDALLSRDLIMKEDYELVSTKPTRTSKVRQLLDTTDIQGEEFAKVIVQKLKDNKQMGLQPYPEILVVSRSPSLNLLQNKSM
Sequence of Rho-associated protein kinase 1 (Homo sapiens) (Q13464 2-1354 limits assumed): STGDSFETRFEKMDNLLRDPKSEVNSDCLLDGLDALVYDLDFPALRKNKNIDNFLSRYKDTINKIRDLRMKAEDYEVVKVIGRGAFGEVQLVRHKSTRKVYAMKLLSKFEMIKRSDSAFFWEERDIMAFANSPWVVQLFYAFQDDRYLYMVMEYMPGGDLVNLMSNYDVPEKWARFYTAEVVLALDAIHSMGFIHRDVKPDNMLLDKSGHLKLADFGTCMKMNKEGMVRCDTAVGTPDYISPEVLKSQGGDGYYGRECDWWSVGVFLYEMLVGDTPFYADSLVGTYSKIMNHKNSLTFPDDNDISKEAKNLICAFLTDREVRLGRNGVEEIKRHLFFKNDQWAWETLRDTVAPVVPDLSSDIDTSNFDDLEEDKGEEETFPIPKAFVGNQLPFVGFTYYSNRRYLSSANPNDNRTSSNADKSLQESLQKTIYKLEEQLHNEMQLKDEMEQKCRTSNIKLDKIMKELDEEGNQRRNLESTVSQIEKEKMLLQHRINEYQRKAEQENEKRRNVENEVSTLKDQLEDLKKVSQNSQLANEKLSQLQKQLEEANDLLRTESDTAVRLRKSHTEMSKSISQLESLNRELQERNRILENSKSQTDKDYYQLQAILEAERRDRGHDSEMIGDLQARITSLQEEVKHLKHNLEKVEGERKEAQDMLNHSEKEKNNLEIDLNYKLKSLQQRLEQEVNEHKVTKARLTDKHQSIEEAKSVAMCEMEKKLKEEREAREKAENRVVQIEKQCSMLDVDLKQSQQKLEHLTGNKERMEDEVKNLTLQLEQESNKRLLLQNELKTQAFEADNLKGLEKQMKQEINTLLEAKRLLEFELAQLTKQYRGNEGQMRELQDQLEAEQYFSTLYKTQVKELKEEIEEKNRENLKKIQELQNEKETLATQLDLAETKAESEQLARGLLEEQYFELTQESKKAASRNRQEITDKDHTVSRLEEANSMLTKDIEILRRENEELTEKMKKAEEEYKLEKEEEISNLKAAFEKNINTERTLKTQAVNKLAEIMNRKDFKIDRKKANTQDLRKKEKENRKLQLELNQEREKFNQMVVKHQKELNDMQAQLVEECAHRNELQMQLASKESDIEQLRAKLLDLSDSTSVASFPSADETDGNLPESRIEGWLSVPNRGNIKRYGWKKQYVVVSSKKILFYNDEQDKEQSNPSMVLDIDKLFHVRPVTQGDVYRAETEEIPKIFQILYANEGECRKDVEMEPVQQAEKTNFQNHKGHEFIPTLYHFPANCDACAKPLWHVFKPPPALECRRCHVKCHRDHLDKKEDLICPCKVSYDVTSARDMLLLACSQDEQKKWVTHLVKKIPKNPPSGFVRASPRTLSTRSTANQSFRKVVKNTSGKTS
Sequence of Serine/threonine-protein kinase PLK3 (Homo sapiens) (Q9H4B4 whole entry, looked up): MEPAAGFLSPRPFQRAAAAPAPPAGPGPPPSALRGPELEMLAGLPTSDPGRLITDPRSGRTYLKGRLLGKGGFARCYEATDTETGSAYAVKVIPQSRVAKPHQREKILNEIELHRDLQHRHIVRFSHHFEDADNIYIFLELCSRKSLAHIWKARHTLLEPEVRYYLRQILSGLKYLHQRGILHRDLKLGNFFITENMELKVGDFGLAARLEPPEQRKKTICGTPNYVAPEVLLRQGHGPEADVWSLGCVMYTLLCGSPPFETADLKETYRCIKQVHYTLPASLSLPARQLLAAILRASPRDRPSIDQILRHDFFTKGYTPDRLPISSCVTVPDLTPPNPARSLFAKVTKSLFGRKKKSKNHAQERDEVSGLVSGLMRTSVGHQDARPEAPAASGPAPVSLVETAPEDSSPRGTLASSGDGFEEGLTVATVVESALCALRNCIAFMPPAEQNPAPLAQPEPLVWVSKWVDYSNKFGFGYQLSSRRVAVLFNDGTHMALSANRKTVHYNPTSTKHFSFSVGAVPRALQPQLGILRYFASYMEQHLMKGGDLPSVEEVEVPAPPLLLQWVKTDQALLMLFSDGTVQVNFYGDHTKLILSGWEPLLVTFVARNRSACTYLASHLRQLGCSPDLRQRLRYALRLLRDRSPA

For the compound `COc1ccc(CNc2nc(N(CCO)CCO)nc3c2ncn3C(C)C)cc1`, the residual activity is 97% (inactive) in test [1]; 95% in test [2]; 95% in test [3]; 101% in test [4]; 83% in test [5]; 85% in test [6]. Moreover, the residual activity in [7] turned out to be 83%; in [8] it was 78%; in test [9] it was 121%; in test [10], 109%; in test [11] it was 91%; in test [12], 96%. Moreover, the residual activity in test [13] stood at 108%; in test [14] it was 97%; in [15], 76%; in test [16], 85%; in test [17], 96%; in test [18] it was 85%. The residual activity in test [19] turned out to be 116%; in test [20] it was 97%.

With `CO[C@@H]1[C@H](N(C)C(=O)c2ccccc2)C[C@H]2O[C@]1(C)n1c3ccccc3c3c4c(c5c6ccccc6n2c5c31)C(=O)NC4`, the residual activity in [1] was 95% (inactive); in [2], 92%; in test [3], 24%; in test [4], 12%; in test [5], 16%; in test [6], 10%. For the same compound, the residual activity in [7] turned out to be 88%; in test [8], 70%; in [9] it was 110%; in [10], 115%; in [11], 79%; in [12], 57%. For the same compound, the residual activity amounted to 8% in test [13]; 5% in [14]; 47% in [15]; 56% in test [16]; 63% in [17]; 50% in test [18]. For the same compound, the residual activity in test [20] is 84%.

As for `O=[N+]([O-])c1ccc(-c2nc(-c3ccc(F)cc3)c(-c3ccncc3)[nH]2)cc1`, the residual activity came to 108% in test [2]; 132% in [3]; 26% in [4]; 114% in test [5]; 105% in test [6]; 19% in test [7]. Further, the residual activity was 25% in test [8]; 122% in [9]; 118% in test [10]; 87% in [11]; 94% in [12]; 78% in test [13]. Further, the residual activity in [14] was found to be 73%; in test [15] it was 90%; in test [16], 90%; in test [17] it was 104%; in test [18] it was 91%; in test [19], 86%. Moreover, the residual activity in test [20] amounted to 111%.

With `C[C@@H](N)[C@H]1CC[C@H](C(=O)Nc2ccncc2)CC1`, the residual activity in test [1] was 108% (inactive); in test [2] it was 96%; in [3], 72%; in [4], 24%; in test [7], 96%; in test [9], 77%. The residual activity came out at 31% in test [10]; 19% in [11]; 4% in [12]; 101% in test [16]; 104% in test [17]; 105% in [18]. The values for the residual activity in test [19] and in [20] were 123% and 124%, respectively.

Turning to `CCN(CC)C(=O)c1ccc(Nc2nc(OCC3CCCCC3)c3nc[nH]c3n2)cc1`, the residual activity in test [1] is 101% (inactive); in test [3], 101%; in [4], 23%; in [5], 22%; in test [6], 0%; in [7] it was 74%. In addition, the residual activity amounted to 41% in test [8]; 23% in [10]; 33% in test [11]; 4% in [12]; 3% in [13]; 0% in test [14]. Besides, the residual activity in test [15] is 72%; in [16], 42%; in [17], 95%; in [20], 53%.

In the case of `N#C/C(=C(\N)Sc1ccc(N)cc1)c1ccccc1C(F)(F)F`, the residual activity is 101% (inactive) in [1]; 90% in test [2]; 95% in test [3]; 109% in test [4]; 100% in [5]; 97% in test [6]. For the same compound, the residual activity in [7] is 93%; in test [8] it was 98%; in test [9], 110%; in test [10], 103%; in [11] it was 102%; in test [12], 95%. Moreover, the residual activity was determined as 109% in [13]; 90% in [14]; 88% in test [15]; 83% in [16]; 100% in test [17]; 89% in [18]. Besides, the values for the residual activity in test [19] and in [20] were 103% and 98%, respectively.

Take `Oc1ccc(Nc2nc(-c3ccc(Cl)cc3)cs2)cc1`: the residual activity in [1] is 100% (inactive); in [2] it was 94%; in test [3], 78%; in test [4] it was 118%; in test [5], 109%; in [6], 106%. Moreover, the residual activity is 107% in [7]; 89% in test [8]; 122% in test [9]; 121% in test [10]; 100% in [11]; 102% in [12]. Also, the residual activity stood at 97% in [13]; 87% in test [14]; 95% in test [15]; 106% in test [16]; 110% in test [17]; 97% in [18]. Further, the residual activity worked out at 97% in test [19] and 96% in [20].

The values above are taken from ChEMBL document CHEMBL2218924, “A broad activity screen in support of a chemogenomic map for kinase signalling research and drug discovery” (Biochem J, 2013).
